The results in this text go back to PMC7862700, “An all-to-all approach to the identification of sequence-specific readers for epigenetic DNA modifications on cytosine”.

Holding throughout (test): DAPPL (digital affinity profiling via proximity ligation, sequencing); 10 mM Tris-HCl pH 7.5, 50 mM NaCl, 1 mM DTT, 4% glycerol, room temperature, 30 min; GST-TFs on glutathione beads, 16-mer random dsDNA library, 0.1% formaldehyde crosslink after washing; high values mean tight binding
Common to all, as to details: protein: recombinant; tags: N-terminal GST; dsDNA, one strand shown

In one assay the target is T1, FLI1 (Homo sapiens, UniProt Q01543 1-452).
T1 sequence: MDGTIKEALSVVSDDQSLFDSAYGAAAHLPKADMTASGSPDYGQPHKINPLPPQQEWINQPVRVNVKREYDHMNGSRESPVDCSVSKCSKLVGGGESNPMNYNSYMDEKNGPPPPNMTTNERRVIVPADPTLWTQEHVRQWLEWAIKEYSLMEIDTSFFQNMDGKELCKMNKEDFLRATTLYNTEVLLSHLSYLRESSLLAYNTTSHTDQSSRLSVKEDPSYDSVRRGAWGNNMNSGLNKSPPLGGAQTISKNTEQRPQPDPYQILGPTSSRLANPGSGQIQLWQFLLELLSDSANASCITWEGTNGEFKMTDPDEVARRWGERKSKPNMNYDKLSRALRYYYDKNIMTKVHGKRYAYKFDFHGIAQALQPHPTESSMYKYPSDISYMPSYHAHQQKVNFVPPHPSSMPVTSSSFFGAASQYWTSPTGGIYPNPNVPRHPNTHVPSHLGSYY
The method in brief: (§1)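 Binding signal is defined as a hexamer's read frequency for one factor over its frequency for the tag-only sample. To obtain reads, GST-fused human transcription factors were expressed in yeast, captured on glutathione beads, barcoded with DNA and pooled with that sample. Pools met 200 nmole of a 16-mer random double-stranded DNA library in Tris/NaCl/DTT/glycerol buffer for 30 min at room temperature before washing, 0.1% formaldehyde crosslinking, proximity ligation (BsaI/T4 ligase, 1 h, 37 °C), PCR and Illumina NextSeq500 sequencing.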

Another assay deals with T2, ELK1 (Homo sapiens, UniProt P19419 1-428).
T2 sequence: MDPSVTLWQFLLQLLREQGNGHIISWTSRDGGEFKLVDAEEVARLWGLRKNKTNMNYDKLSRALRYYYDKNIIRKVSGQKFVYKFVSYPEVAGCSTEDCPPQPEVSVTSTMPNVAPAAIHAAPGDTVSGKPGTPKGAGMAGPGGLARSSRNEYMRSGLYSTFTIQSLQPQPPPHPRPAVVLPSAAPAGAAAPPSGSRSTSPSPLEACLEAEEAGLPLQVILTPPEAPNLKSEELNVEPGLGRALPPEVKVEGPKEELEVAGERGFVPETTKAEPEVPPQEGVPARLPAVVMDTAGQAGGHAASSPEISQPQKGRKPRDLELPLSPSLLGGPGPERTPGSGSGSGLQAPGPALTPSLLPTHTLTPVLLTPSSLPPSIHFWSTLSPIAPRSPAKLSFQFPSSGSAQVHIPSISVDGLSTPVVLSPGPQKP
An outline of the steps: as §1

Another assay concerns the target T3, GABPA (Homo sapiens, UniProt Q06546 1-454).
T3 sequence: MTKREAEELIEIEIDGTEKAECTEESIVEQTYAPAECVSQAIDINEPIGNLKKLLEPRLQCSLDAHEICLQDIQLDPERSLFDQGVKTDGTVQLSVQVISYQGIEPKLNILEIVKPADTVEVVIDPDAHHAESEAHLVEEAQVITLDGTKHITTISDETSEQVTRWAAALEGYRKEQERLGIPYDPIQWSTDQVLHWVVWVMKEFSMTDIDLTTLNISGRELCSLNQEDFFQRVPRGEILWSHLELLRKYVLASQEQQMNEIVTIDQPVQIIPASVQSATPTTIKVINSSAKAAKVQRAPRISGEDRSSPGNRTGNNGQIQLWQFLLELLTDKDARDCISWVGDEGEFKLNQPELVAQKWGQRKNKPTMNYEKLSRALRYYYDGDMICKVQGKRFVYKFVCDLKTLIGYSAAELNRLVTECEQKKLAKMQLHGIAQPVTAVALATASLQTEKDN
An outline of the steps:
as §1

For a further assay, the target named is T4, ERG (Homo sapiens, UniProt P11308 1-479).
T4 sequence: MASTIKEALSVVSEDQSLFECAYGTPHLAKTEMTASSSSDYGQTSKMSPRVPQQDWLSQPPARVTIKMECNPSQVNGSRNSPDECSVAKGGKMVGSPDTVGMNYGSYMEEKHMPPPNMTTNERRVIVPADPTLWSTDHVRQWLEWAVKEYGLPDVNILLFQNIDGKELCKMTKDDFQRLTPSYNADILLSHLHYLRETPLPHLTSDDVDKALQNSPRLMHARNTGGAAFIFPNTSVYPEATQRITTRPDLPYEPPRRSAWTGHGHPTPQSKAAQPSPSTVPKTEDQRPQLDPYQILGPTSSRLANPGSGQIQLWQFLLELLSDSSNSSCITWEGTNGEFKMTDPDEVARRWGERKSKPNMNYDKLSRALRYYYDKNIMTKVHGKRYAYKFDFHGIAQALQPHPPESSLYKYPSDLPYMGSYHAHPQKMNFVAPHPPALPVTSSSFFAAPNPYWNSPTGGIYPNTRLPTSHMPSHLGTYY
An outline of the steps:
as §1

The target in another assay is ELF1 (Homo sapiens, UniProt P32519 1-619). The method in brief: as §1
The next assay has as its target T5, EHF (Homo sapiens, UniProt Q9NZC4 1-300).
T5 sequence: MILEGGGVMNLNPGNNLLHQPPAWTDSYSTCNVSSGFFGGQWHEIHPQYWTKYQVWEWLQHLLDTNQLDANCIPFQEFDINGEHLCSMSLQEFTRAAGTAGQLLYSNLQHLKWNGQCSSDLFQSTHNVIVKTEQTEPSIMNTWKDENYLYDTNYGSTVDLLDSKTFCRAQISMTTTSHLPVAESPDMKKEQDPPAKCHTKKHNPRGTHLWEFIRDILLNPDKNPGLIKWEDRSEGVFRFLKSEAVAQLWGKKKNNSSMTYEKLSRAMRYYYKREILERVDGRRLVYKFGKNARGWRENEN
The method in brief:
as §1

Another assay addresses SPI1 (Homo sapiens, UniProt P17947 1-270). The method in brief: as §1
The target in the next assay is SPIB (Homo sapiens, UniProt Q01892 1-262). The method in brief: as §1
Another assay has as its target T6, ELK3 (Homo sapiens, UniProt P41970 1-407).
T6 sequence: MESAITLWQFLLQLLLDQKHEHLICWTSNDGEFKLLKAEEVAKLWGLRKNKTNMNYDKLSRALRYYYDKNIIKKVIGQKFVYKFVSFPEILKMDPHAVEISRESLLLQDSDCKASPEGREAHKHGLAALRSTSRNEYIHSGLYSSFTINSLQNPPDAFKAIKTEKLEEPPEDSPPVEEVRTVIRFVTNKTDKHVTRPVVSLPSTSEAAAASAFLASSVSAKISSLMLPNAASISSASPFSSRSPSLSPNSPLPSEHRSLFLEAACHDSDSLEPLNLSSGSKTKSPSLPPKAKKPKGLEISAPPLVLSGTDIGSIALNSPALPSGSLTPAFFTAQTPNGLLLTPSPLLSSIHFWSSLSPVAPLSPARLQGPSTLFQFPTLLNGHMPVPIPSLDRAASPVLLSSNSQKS
An outline of the steps: as §1

The next assay concerns the target T7, FEV (Homo sapiens, UniProt Q99581 1-238).
T7 sequence: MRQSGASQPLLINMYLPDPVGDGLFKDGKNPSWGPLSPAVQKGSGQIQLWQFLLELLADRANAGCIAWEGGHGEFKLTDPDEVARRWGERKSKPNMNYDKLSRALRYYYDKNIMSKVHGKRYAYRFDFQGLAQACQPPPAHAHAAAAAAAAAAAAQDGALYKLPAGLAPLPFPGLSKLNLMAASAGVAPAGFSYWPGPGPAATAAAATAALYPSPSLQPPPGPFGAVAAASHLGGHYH
An outline of the steps:
as §1

The target in another assay is ETV5 (Homo sapiens, UniProt P41161 1-510). The method in brief: as §1
A further assay deals with T8, SPIC (Homo sapiens, UniProt Q8N5J4 1-248).
T8 sequence: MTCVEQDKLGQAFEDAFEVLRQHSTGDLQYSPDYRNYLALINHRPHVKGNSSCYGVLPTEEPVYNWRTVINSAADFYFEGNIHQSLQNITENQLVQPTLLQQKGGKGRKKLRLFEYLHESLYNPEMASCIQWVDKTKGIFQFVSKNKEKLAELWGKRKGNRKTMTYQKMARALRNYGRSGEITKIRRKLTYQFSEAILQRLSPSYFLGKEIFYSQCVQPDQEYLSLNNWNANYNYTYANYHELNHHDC
The method in brief:
as §1

The next assay deals with ELF4 (Homo sapiens, UniProt Q99607 1-663). An outline of the steps: as §1
Another assay deals with T9, ELK4 (Homo sapiens, UniProt P28324-2 1-405).
T9 sequence: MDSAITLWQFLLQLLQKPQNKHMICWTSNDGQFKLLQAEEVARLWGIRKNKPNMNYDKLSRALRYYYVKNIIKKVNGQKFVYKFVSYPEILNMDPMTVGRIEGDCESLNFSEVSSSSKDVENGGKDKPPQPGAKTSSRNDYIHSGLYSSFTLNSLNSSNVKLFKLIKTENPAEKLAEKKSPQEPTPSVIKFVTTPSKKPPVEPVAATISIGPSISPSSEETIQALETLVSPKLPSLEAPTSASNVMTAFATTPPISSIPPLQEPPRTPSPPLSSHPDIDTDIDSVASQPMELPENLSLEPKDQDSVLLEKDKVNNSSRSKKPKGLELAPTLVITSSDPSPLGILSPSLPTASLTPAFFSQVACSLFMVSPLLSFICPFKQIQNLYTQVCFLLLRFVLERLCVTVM
An outline of the steps: as §1

For another assay, the target named is T10, ETV2 (Homo sapiens, UniProt O00321 1-342).
T10 sequence: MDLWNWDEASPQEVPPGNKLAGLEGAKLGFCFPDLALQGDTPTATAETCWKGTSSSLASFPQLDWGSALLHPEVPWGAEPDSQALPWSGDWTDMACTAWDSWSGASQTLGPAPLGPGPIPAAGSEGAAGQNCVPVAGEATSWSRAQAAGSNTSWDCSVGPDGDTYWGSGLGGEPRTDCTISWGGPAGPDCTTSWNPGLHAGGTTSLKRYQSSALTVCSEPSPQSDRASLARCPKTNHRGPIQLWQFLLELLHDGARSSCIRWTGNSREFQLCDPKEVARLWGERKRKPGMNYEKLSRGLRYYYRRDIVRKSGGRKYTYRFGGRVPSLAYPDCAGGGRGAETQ
The method in brief: as §1

For a further assay, the target named is T11, ELF3 (Homo sapiens, UniProt P78545 1-371).
T11 sequence: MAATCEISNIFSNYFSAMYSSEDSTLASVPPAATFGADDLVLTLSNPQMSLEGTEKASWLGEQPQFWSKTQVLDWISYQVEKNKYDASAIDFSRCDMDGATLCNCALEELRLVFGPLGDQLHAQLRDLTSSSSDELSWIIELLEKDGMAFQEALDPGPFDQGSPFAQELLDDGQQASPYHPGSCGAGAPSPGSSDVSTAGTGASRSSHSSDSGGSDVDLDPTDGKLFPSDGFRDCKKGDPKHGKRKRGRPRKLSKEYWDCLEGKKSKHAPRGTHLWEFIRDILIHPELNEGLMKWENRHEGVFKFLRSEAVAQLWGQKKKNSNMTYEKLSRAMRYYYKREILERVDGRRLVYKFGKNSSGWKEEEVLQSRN
An outline of the steps: as §1

The target in another assay is ETV1 (Homo sapiens, UniProt P50549 1-477). The method in brief: as §1
Chain of ETV1 (P50549 whole entry): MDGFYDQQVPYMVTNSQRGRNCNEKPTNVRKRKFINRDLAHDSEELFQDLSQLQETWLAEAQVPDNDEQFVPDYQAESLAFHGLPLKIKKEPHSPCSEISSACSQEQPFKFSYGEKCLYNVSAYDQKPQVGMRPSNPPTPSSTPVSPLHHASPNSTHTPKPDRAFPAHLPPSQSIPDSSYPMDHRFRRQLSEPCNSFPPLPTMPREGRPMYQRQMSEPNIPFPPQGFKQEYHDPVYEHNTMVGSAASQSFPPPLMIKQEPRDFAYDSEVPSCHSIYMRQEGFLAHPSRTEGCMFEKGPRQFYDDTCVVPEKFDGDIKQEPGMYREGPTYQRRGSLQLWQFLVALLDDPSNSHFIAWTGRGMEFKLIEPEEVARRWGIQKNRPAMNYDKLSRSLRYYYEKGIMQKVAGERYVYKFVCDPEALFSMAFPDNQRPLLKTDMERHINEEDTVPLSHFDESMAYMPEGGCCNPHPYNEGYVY

Chain of ELF4 (Q99607 whole entry): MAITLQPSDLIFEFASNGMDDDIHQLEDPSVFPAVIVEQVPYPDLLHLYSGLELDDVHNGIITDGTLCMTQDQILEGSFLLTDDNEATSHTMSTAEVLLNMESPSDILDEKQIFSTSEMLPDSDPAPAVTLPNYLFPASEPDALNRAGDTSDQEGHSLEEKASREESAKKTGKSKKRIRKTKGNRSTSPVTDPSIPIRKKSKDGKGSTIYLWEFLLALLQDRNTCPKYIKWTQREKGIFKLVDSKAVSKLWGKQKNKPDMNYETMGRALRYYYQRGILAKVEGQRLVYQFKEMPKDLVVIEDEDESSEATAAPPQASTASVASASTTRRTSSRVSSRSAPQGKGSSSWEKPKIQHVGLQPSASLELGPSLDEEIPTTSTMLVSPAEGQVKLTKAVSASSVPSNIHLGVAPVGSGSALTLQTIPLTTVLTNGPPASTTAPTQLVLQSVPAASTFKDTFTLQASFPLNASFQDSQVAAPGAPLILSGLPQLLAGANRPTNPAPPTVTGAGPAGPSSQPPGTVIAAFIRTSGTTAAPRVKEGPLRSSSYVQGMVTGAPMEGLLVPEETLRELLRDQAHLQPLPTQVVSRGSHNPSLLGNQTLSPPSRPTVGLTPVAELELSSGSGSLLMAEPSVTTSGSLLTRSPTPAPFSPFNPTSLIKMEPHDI
Chain of SPIB (Q01892 whole entry): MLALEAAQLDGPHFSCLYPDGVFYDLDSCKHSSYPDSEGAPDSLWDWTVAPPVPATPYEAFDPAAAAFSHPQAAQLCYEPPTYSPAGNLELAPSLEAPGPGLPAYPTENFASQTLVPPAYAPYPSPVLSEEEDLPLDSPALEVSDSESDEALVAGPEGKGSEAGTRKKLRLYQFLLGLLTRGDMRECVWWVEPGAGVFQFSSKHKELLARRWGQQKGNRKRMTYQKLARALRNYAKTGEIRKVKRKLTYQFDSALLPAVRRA
Chain of ELF1 (P32519 whole entry): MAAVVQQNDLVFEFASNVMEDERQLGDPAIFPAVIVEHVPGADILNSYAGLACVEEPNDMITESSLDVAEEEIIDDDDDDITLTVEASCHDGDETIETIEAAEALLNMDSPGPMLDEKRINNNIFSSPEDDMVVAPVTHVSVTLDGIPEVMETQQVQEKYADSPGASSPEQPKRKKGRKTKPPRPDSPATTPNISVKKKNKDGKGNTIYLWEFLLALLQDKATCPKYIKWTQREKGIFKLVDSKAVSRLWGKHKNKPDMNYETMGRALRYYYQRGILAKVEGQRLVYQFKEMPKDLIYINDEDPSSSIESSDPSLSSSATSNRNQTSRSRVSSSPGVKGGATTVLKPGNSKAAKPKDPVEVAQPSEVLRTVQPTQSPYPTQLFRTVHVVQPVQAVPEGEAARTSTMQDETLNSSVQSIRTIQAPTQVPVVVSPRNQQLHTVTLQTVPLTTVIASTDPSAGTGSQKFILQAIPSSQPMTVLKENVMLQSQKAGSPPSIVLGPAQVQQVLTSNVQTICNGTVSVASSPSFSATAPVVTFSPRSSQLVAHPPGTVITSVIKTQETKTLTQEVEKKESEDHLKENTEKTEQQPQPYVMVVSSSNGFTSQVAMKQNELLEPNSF
Chain of ETV5 (P41161 whole entry): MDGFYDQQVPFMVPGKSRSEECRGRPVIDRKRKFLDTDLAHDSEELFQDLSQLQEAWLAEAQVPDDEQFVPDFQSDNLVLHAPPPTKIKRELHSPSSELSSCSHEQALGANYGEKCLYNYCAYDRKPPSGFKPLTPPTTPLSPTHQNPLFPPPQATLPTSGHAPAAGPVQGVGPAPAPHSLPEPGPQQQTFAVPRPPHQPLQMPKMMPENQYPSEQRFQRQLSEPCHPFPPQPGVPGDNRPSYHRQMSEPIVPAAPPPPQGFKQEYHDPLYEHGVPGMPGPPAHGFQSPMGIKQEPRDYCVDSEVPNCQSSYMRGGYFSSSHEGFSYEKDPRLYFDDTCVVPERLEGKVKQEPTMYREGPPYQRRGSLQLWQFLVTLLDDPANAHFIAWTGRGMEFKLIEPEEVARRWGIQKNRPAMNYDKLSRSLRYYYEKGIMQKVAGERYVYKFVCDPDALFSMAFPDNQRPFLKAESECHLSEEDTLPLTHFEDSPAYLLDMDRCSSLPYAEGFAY

As for CGACGT, the binding signal in the assay with FLI1 is 1.23 fold enrichment (6-mer frequency, TF over GST control); in the assay with ELK1, 1.09 fold enrichment (6-mer frequency, TF over GST control); with GABPA it was 1.22 fold enrichment (6-mer frequency, TF over GST control); with ERG, 1.06 fold enrichment (6-mer frequency, TF over GST control); with ELF1, 1.11 fold enrichment (6-mer frequency, TF over GST control); with EHF, 1.14 fold enrichment (6-mer frequency, TF over GST control). The binding signal with SPI1 was 1.08 fold enrichment (6-mer frequency, TF over GST control); with SPIB, 1 fold enrichment (6-mer frequency, TF over GST control); with ELK3, 1.07 fold enrichment (6-mer frequency, TF over GST control); in the assay with FEV it was 1.09 fold enrichment (6-mer frequency, TF over GST control); with ETV5, 1.12 fold enrichment (6-mer frequency, TF over GST control); in the assay with SPIC it was 1.05 fold enrichment (6-mer frequency, TF over GST control). For the same sequence, the binding signal with ELF4 is 1.21 fold enrichment (6-mer frequency, TF over GST control); in the assay with ELK4, 1.15 fold enrichment (6-mer frequency, TF over GST control); with ETV2, 1.49 fold enrichment (6-mer frequency, TF over GST control); with ELF3, 1.09 fold enrichment (6-mer frequency, TF over GST control); with ETV1, 1.05 fold enrichment (6-mer frequency, TF over GST control).

As to TCGCCG, the binding signal with FLI1 was 1.14 fold enrichment (6-mer frequency, TF over GST control); in the assay with ELK1, 1.24 fold enrichment (6-mer frequency, TF over GST control); with GABPA, 1.27 fold enrichment (6-mer frequency, TF over GST control); in the assay with ERG, 1.24 fold enrichment (6-mer frequency, TF over GST control); with ELF1 it was 1.23 fold enrichment (6-mer frequency, TF over GST control); with EHF, 1.34 fold enrichment (6-mer frequency, TF over GST control). Further, the binding signal in the assay with SPI1 is 1.14 fold enrichment (6-mer frequency, TF over GST control); with SPIB it was 1.16 fold enrichment (6-mer frequency, TF over GST control); in the assay with ELK3, 1.16 fold enrichment (6-mer frequency, TF over GST control); with FEV it was 1.26 fold enrichment (6-mer frequency, TF over GST control); in the assay with ETV5 it was 1.03 fold enrichment (6-mer frequency, TF over GST control); with SPIC, 1.09 fold enrichment (6-mer frequency, TF over GST control). For the same sequence, the binding signal with ELF4 was 1.21 fold enrichment (6-mer frequency, TF over GST control); with ELK4, 1.3 fold enrichment (6-mer frequency, TF over GST control); in the assay with ETV2, 1.2 fold enrichment (6-mer frequency, TF over GST control); with ELF3 it was 1.21 fold enrichment (6-mer frequency, TF over GST control); with ETV1, 1.37 fold enrichment (6-mer frequency, TF over GST control).
